The results in this text go back to PubChem BioAssay AID463173 (ICCB-Longwood Screening Facility, Harvard Medical School, 2010).

Screen size: about 52,000 compounds; about 4,300 (8.3%) were called active. No stated cut-off is given here; in the data, active means survival mostly below about 52% (no sharp cut-off); inactive means mostly above about 56%. The full list was thinned out, with actives kept by preference.

The assay relates to DeltatarO mutant. Briefly: growth inhibition of S. aureus wild type versus tarO mutant, primary screen, teichoic acid synthesis inhibitors, RN4220, OD600 (AID 463173). Conditions: OD600, 18 h, stronger effect = lower value, screened at 18.75 µg/mL (by protocol).
Turning to `CCOC(=O)C1CCN(c2cc(C)c(C#N)c3nc4ccccc4n23)CC1`, the survival is 100% (inactive). For `CCCCc1ccc(C(=O)Nc2ccc3nc(N4CCN(CC)CC4)cc(C)c3c2)cc1`, the survival was 36% (active).

On to `Cc1cccc(NC(=O)CSc2nnc(N)s2)c1`, for which the survival is 149% (inactive). Under `Cc1cccc(NC(=O)c2sc3ncnc(N(C)C4CCCCC4)c3c2C)c1C` stands 118% (inactive). For the compound `COc1ccc(NC(=O)CSc2nnc3scc(-c4ccc(Cl)cc4)n23)cc1`, the survival is 95% (inactive).

On to `CSc1ccc(CNC(=O)c2cc3c(=O)n(Cc4ccco4)ccc3nc2C)cc1`, for which the survival is 94% (inactive). Turning to `COc1ccc(-c2onc(C)c2C)cc1S(=O)(=O)N1CCC(C)CC1`, the survival was 70% (inactive). In the case of `Cc1cc2n(n1)CCCN2C(=O)Nc1ccccc1C(F)(F)F` it was 76% (inactive); in that of `CCOC(=O)c1ccc(CN(Cc2ccccc2C)S(=O)(=O)c2ccc(F)c(C(=O)Nc3cccc(OC)c3)c2)cc1`, 75% (inactive); in that of `Cc1ccc(CNC(=O)CSc2ncc(S(=O)(=O)c3ccc(Br)cc3)c(=O)[nH]2)cc1`, 125% (inactive). In the case of `Nc1ccc(N2CCOCC2)cc1C(F)(F)F` it was 80% (inactive). In the case of `COc1ccc(NCc2cccn2-c2nnc(N3CCCCCC3)s2)cc1` it was 71% (inactive); in that of `Cc1ccc(C)c(OCCn2c(CCNC(=O)C3CCCCC3)nc3ccccc32)c1`, 59% (inactive); in that of `CCN(c1cc(C)cc(C)c1)S(=O)(=O)c1nnc(NC(=O)c2cccs2)s1`, 25% (active). Take `CN1C(C(=O)Nc2ccc(F)cc2F)=CC(c2ccc3c(c2)OCO3)=NS1(=O)=O`: the survival is 68% (inactive).

Regarding `CCCNC(=O)c1cc(-c2ccccc2)on1`, the survival is 95% (inactive). Under `CCn1c(=O)cc(OCC(=O)Nc2ccc(C)c(F)c2)c2ccccc21` stands 60% (inactive); under `Cc1ccc(-c2noc(CNC(=O)c3ccc(C(C)(C)C)cc3)n2)cc1`, 79% (inactive); under `CCOc1ccc(-c2nc(CSCC(=O)NCc3ccc(C)cc3)c(C)o2)cc1`, 78% (inactive). For `O=C1CC(c2ccccc2)Sc2nc3ccccc3n21` (stereo not drawn), the survival was 66% (inactive). In the case of `CC(C)NC(=O)CSc1nnc(Cc2ccccc2)n1C` it was 83% (inactive); in that of `CCS(=O)(=O)N1CCc2cc(C(=O)NCc3ccccc3Cl)ccc21`, 89% (inactive). Regarding `CCS(=O)(=O)N1CCc2cc(C(=O)NCc3ccc(Cl)cc3)ccc21`, the survival is 92% (inactive). In the case of `Cc1ccc(NS(=O)(=O)c2ccc3[nH]c4c(c3c2)CCCCCC4)cc1C` it was -1% (active); in that of `O=C(COc1ccccc1)Nc1nnc(S(=O)(=O)N2CCCCCC2)s1`, 79% (inactive).

As for `CC(C)NC(=O)c1ccc2c(c1)nc1n2CCCCC1`, the survival was 91% (inactive). Under `COc1cc(Cl)c(C)cc1NC(=O)CC(c1ccc(F)cc1)N1Cc2ccccc2C1=O` (stereo not drawn) stands 0% (active). In the case of `CCOc1ccc(NC(=O)N(C)CCc2c(C)nn(C)c2C)cc1`, the survival was 74% (inactive). In the case of `Cc1ccccc1Cn1c(=O)n(Cc2ccc3c(c2)OCO3)c(=O)c2oc3ccccc3c21` it was 110% (inactive).

Regarding `COc1ccc(-n2cc(C(=O)OCc3ccc(F)c(F)c3)c3ccccc3c2=O)cc1`, the survival is 98% (inactive).

For the compound `O=C(Cn1nc(-c2ccccc2)c2cnc3ccccc3c21)Nc1ccccc1`, the survival was 76% (inactive). Under `CCC(C(=O)NCCC(C)C)N(C(=O)Cn1nnc(-c2ccc(C)cc2)n1)c1cccc(O)c1` (stereo not drawn) stands 37% (active).

With `CCc1ccc(S(=O)(=O)NCc2ccc3c(c2)CCN3C(=O)c2ccc(C)cc2)cc1`, the survival is 71% (inactive). Under `COc1ccc(-c2nsc(NC(=O)c3oc4cc(C)c(C)cc4c3C)n2)cc1` stands 67% (inactive). On to `CCc1nnc2c3ccccc3nc(Nc3ccc(F)cc3C)n12`, for which the survival was 39% (active).

For the compound `COc1ccc(C)cc1NC(=O)c1ccc2c(=O)n3c(nc2c1)CCCCC3`, the survival was 65% (inactive). In the case of `O=C1COc2cc(S(=O)(=O)NCc3ccco3)c(Cl)cc2N1` it was 98% (inactive). Under `CCOC(=O)c1cc(-c2ccc(OC)cc2)nn1Cc1ccccc1` stands 66% (inactive); under `CC1CCc2c(sc(NC(=O)C3c4ccccc4Oc4ccccc43)c2C(=O)OC(C)C)C1` (stereo not drawn), 47% (active); under `COc1ccc(-n2ccnc(NCc3ccc(C)cc3)c2=O)cc1OC`, 94% (inactive). Take `COc1ccccc1NC(=O)N1CCN(Cc2ccccc2)CC1`: the survival is 87% (inactive). Under `CCOc1ccc(-c2cc3nc(C4CCN(C(=O)OC(C)(C)C)CC4)c(C(=O)Nc4cccc(C(F)(F)F)c4)cn3n2)cc1` stands 79% (inactive); under `CCCCOc1ccc(C(=O)Nc2ccc3oc(-c4cccnc4)nc3c2)cc1`, 69% (inactive); under `CCC(C(=O)Nc1ccc(F)cc1F)n1nc(-c2ccccc2)c2c(c1=O)CCCC2` (stereo not drawn), 38% (active). In the case of `O=S(=O)(c1ccc(Br)cc1)c1nnn2c1nc(NC1CCCCCC1)c1sccc12` it was 63% (inactive).

As for `O=C(Nc1nnc(S(=O)(=O)Nc2ccccc2)s1)C1CCCCC1`, the survival was 31% (active). Consider `COc1cc2c(cc1OC)C(COc1ccc(F)cc1)N(C(=O)c1ccc(S(=O)(=O)N3CCCC3)cc1)CC2` (stereo not drawn), for which the survival is 81% (inactive). In the case of `CCN1CCN(CCCNC(=O)c2cc3c(=O)n(C)c4ccccc4c3s2)CC1` it was 79% (inactive). Under `COC(=O)c1ccc(NC(=O)CN(C)S(=O)(=O)c2ccc(Br)s2)cc1` stands 73% (inactive); under `Cc1cccc(-n2c(SCc3nc(-c4ccccc4C)no3)nnc2-c2ccccc2)c1`, 74% (inactive); under `CCOc1ccc(CNC(=O)c2cnc3sc(N4CCCCCC4)nn3c2=O)cc1OC`, 83% (inactive). Under `c1ccc(-c2nc(-c3cccnc3)no2)cc1` stands 98% (inactive); under `CCCSc1nnc2c(n1)OC(c1ccc(Br)s1)Nc1ccccc1-2` (stereo not drawn), 53% (inactive); under `CC(=O)c1cccc(NC(=O)c2sc3nc4c(cc3c2N)CCCC4)c1`, 60% (inactive). Consider `COCCCNC(=O)c1c(NC(=O)c2nc(S(C)(=O)=O)ncc2Cl)sc2c1CCCC2`, for which the survival is 53% (inactive). In the case of `COc1ccc(C2c3[nH]c4ccccc4c3CCN2C(=O)CCC2CCCC2)cc1` (stereo not drawn) it was 95% (inactive); in that of `COc1ccc2oc(=O)c(C(=O)Nc3cccc(C(=O)O)c3)cc2c1`, 50% (active). Regarding `Nc1nnc(CCC(CCc2nnc(N)s2)(CCc2nnc(N)s2)C(=O)c2ccccc2)s1`, the survival is 92% (inactive).

Regarding `COc1ccc(-c2nc3ccc(NS(=O)(=O)c4ccc(Cl)cc4)cc3o2)cc1`, the survival was 23% (active). In the case of `CCn1c(=O)n(CC)c2cc(N3CCCCC3)c(NC(=O)Nc3cc(C)cc(C)c3)cc21`, the survival was 100% (inactive). In the case of `Cc1ccc(C(=O)NCC(c2cccs2)S(=O)(=O)c2cccs2)cc1C` (stereo not drawn) it was 78% (inactive). Regarding `CCOC(=O)Cn1c(=N)n(CCOc2ccc(OC)cc2)c2ccccc21`, the survival is 43% (active). Under `Cc1cccc(C)c1Nc1nc2ccccc2nc1NS(=O)(=O)c1ccccc1` stands 79% (inactive). In the case of `O=C(Nc1nc2c(F)cc(F)cc2s1)c1ccc2c(c1)OCCO2` it was 85% (inactive); in that of `CCn1ccc2cc(S(=O)(=O)N3CCC(C(=O)NCCc4ccccc4)CC3)ccc21`, 102% (inactive). In the case of `Cc1cc(C)c2c(=O)c3c(oc2c1)C(=O)N(Cc1ccco1)C3c1ccc(F)cc1` (stereo not drawn) it was 53% (inactive).

As to `CSc1ccc(CCNC(=O)CCn2c(=O)c3cccn3c3cccnc32)cc1`, the survival was 90% (inactive). Under `Cc1ccc(-n2ncc(C(=O)NCCCN3CCc4ccccc4C3)c2C2CCN(C(=O)OC(C)(C)C)CC2)cc1C` stands 73% (inactive); under `O=C(c1cccn2c(=O)c3cc(Cl)ccc3nc12)N1CCN(c2ccccc2F)CC1`, 76% (inactive). In the case of `COc1ccc(-n2c(SCC(=O)N3CCC(C)CC3)nc3c([nH]c4ccccc43)c2=O)cc1` it was 70% (inactive). Take `CC1CCCCN1C(=O)Cn1nnc2c(cnn2-c2ccccc2)c1=O` (stereo not drawn): the survival was 79% (inactive).

Take `Cc1ccc(CNC(=O)CCC(=O)N2CC3CCCN3c3ccccc32)cc1` (stereo not drawn): the survival was 83% (inactive). In the case of `Cc1oc(CC(C)C)cc1C(=O)O` it was 104% (inactive). Consider `O=C(NC1CCCCCC1)C1c2ccccc2C(=O)N1Cc1ccc(F)cc1` (stereo not drawn), for which the survival is 111% (inactive). In the case of `N#Cc1ccc(NC2=NS(=O)(=O)c3ccccc32)cc1` it was 68% (inactive); in that of `CCc1nc2cccnc2n1-c1ccc(CC(=O)Nc2ccc(C)cc2)cc1`, 78% (inactive).

For the compound `Cc1cc(C)c2oc(-c3ccc(C)c(NC(=O)/C=C/c4ccco4)c3)nc2c1`, the survival is 45% (active). Under `CN1C(=O)c2ccccc2Sc2ccc(NC(=O)NCc3ccccc3Br)cc21` stands 51% (inactive); under `Cc1sc2c(c1C)c(=O)n(CCc1ccccc1)c(=O)n2Cc1ccccc1Cl`, 103% (inactive).

On to `O=C(NCCN1CCOCC1)c1ccncc1`, for which the survival is 96% (inactive). In the case of `CC(C)OC(=O)c1cc2c(ccn2C)n1CCC#N` it was 96% (inactive). Under `CCc1nn(Cc2c(C)cc(C)cc2C)c(=O)c2cc3cc(C)ccc3n12` stands 88% (inactive); under `COc1cc(OC)c(NC(=O)CN(C)S(=O)(=O)c2ccc3c(c2)CCCC(=O)N3)cc1Cl`, 6% (active); under `CCc1ccccc1NC(=O)[C@@H](c1ccccc1)N1Cc2ccccc2C1=O`, 4% (active). On to `COc1ccc(C(=O)CC2(O)C(=O)N(CCc3ccccc3)c3ccc(Br)cc32)cc1OC` (stereo not drawn), for which the survival was 53% (inactive). In the case of `COc1ccccc1OCCn1c(-c2ccc(Cl)cc2)nc2ccccc2c1=O` it was 77% (inactive); in that of `COc1cc(Cl)c(C)cc1NC(=O)c1cn(CC(C)C)c(=O)c2cc(OC)c(OC)cc12`, 42% (active); in that of `COc1ccc(NC(=O)CN(C)S(=O)(=O)c2cccc3nsnc23)cc1`, 106% (inactive). For `Cc1cc(-n2c(C)nc3ccccc3c2=O)ccc1NC(=O)c1ccc([N+](=O)[O-])cc1`, the survival is 83% (inactive). Under `CCC1(c2csc(Nc3ccccc3C)n2)CCC(=O)O1` (stereo not drawn) stands 89% (inactive); under `O=C(NCc1ccc2c(c1)CCN2C(=O)c1ccccc1)c1cc2ccccc2[nH]1`, 6% (active). `COC(=O)c1ccccc1NC(=O)c1c(NC(=O)c2ccco2)sc2c1CCC(C(C)(C)C)C2` (stereo not drawn): the survival is 137% (inactive). Under `CCc1ccc(NC(=O)CSC2=Nc3ccccc3C3=NC(CCC(=O)NCCc4ccccc4)C(=O)N23)cc1` (stereo not drawn) stands 81% (inactive).
